Reference: PubChem BioAssay
Calls of active or inactive are those of the source.

tested on: Wnt5a (protein binding on small-molecule microarray); test: Wnt5a binders on small-molecule microarray, primary screen, biophysical, 635/667 nm fluorescence (AID 1142); details: 635 nm fluorescence, higher = more signal;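 further: fluorescence read at 667 nm with signal to noise per printed feature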

Compound	composite z-score
CN1C(=O)C2C=CC(C(O)c3c(F)cccc3Cl)N(NC(=O)OC(C)(C)C)C2C1=O (configuration not stated)	0.213
O=C1OCCC/C=C\[C@H]2OC34C=CCN(c5ccc6ccccc6c5)C(=O)[C@H]3N(CCCCCO)C(=O)[C@@H]4C12 (some centres not stated)	-0.591
COc1ccc([Si](C)(C)[C@H]2[C@H](CC(=O)N3CCC[C@H]3CO)O[C@@]3(C(=O)N(Cc4cccc(N5CCOC5=O)c4)c4ccccc43)[C@@H]2C)cc1	0.307
COCC(=C=CC[C@H](O)c1cccc(OCCO)c1)CCO	0.461
C=CCC(OC(C)=O)[C@@H]1[C@@H](N(Cc2ccc(-c3cccc(C(F)(F)F)c3)o2)C(=O)c2cccc3ccccc23)c2cc(OCCCO)ccc2N1C(=O)Cc1ccc2ccccc2c1 (some centres not stated)	-0.078
COCCOC(=O)N1C(=O)[C@@]2(c3ccccc31)[C@H](C(=O)N1CCCCCCC1)[C@H]1C(=O)O[C@H](c3ccccc3)[C@H](c3ccccc3)N1[C@@H]2c1ccc(OCCO)cc1	2.59

tested on: not listed separately; test: cell viability in Huh7 cells, primary screen, cytotoxicity control for HCV replication inhibitor project, CellTiter-Glo luminescence, basal, 48 h (AID 1143); details: Huh7 HCV replicon, higher = more signal, called active from +8 up or from −8 down;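 further: Huh7 hepatoma cells carrying a hepatitis C replication reporter with no stimulus; test concentration not given here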

Compound	z-score
COC(=O)[C@@]1(Cc2ccc(OC)cc2)[C@H]2c3cc(C(=O)N4CCCC4)n(Cc4nc5ccccc5[nH]4)c3C[C@H]2CN1C(=O)c1ccccc1	-2 (inactive)
COc1ccc(NC(=O)O[C@H]2[C@H](OC(=O)c3cc4ccccc4[nH]3)[C@@H](OC(=O)c3cc4ccccc4[nH]3)[C@@H](OC)O[C@@H]2CO)cc1	-4.18 (inactive)
C=C(CCCC)C(=O)CC[C@@H](OC(C)=O)c1ccc(CO)o1	-1.56 (inactive)
O=C1[C@H]2C=C(I)[C@H](C[C@@H]2OCCCCO)[C@@]12CO2	0.634 (inactive)
COCCCNC(=O)[C@@]1(Cc2ccccc2)N=C(c2ccc(OCCCO)cc2)O[C@H]1c1ccccc1CN=[N+]=[N-]	-3.17 (inactive)
CN(C)CCCCCCNC(=O)[C@@H]1C[C@@H]2C(=O)N3CCC[C@H]3C(=O)N2[C@@H]1c1ccc(O)cc1	-0.892 (inactive)
COc1ccc([C@H]2C[C@H]3C(Br)=C[C@@]2(CO)C(=O)[C@]32CO2)cc1	0.187 (inactive)
C=CCNC(=O)[C@@H]1[C@H]2C(=O)O[C@H](c3ccccc3)[C@H](c3ccccc3)N2[C@H](c2ccc(OCCO)cc2)[C@@]12C(=O)N(C(=O)OCCOC)c1ccc(C#CCNC(N)=O)cc12	-1.1 (inactive)
CS(=O)(=O)CCOC(=O)C1=CC(CCCO)=CC(c2ccc(CN3CCCC3)cc2)N(Cc2cccc(OC(F)(F)F)c2)C=C1C(=O)OCCS(C)(=O)=O (configuration not stated)	-1.42 (inactive)
COCCOC(=O)N1C(=O)[C@@]2(c3cc(C#CC4(O)CCCCCC4)ccc31)[C@H](C(=O)Nc1nc3ccccc3s1)[C@H]1C(=O)O[C@H](c3ccccc3)[C@H](c3ccccc3)N1[C@@H]2c1ccc(OCCO)cc1	-3.02 (inactive)
[N-]=[N+]=Nc1ccccc1C[C@]1(C(=O)NCC(O)CO)N=C(c2ccc(OCCCO)cc2)O[C@H]1c1ccccc1 (some centres not stated)	-3.23 (inactive)
[N-]=[N+]=NCc1ccccc1C[C@@]1(C(=O)NCC(O)CO)N=C(c2ccc(OCCCO)cc2)O[C@@H]1c1ccccc1 (some centres not stated)	-4.03 (inactive)
C=CCN1C(=O)[C@]2(O[C@H](CCO)[C@@H]([Si](C)(C)c3ccc(OC)cc3)[C@@H]2C)c2cc(N(C=O)c3ccccc3)ccc21	-7.67 (inactive)
Cc1ccc(S(=O)(=O)N2C[C@@H](C(=O)O)[C@H](Sc3ccccc3)C[C@H]2c2ccccc2)cc1	-0.763 (inactive)
COC(=O)[C@]1(Cc2ccccc2)N=C(c2ccc(OCCCO)cc2)O[C@@H]1c1ccccc1N=[N+]=[N-]	-5.26 (inactive)
C=CC[C@]1(C(N)=O)N=C(c2ccc(OCCCO)cc2)O[C@H]1c1ccccc1	-1.01 (inactive)
[N-]=[N+]=Nc1ccccc1[C@H]1OC(c2ccc(OCCCO)cc2)=N[C@@]1(Cc1ccccc1)C(=O)N1CCOCC1	-4.05 (inactive)
O=C1NC(=O)C2C1C=CC(C(O)c1ccc(-c3ccccc3)s1)N2Nc1ccc(Cl)cc1Cl (configuration not stated)	-1.1 (inactive)

Compound	z-score
NCCCCCNC(=O)[C@H]1C[C@H]2C(=O)N3CCC[C@H]3C(=O)N2[C@H]1c1ccc(O)cc1	0.173 (inactive)
CC(=O)n1cc(C(O)C2C=CC3C(=O)NC(=O)C3N2Nc2ccccn2)c2ccccc21 (configuration not stated)	0.713 (inactive)
CO[C@H]1O[C@H](CO)[C@@H](OC(=O)Nc2cccc(F)c2)[C@H](OC(=O)Nc2ccccc2)[C@H]1OC(=O)Nc1ccccc1	-4.58 (inactive)
CO[C@H]1O[C@H](CO)[C@@H](OC(=O)Nc2ccccc2-c2ccccc2)[C@H](OC(=O)Nc2ccccc2-c2ccccc2)[C@@H]1OC(=O)Nc1ccccc1-c1ccccc1	-3.41 (inactive)
O=C(NCc1ccccc1)[C@@H]1c2ccccc2C(=O)N(C2Cc3ccccc3C2)[C@H]1c1ccc(CO)cc1	-0.746 (inactive)
O=C1C2C=CC(C(O)c3ccc(-c4ccccc4)s3)N(Nc3ccccc3)C2C(=O)N1c1ccccc1 (configuration not stated)	-0.514 (inactive)
Cc1c(NC(=O)/C(C#N)=C/c2cccc([N+](=O)[O-])c2)c(=O)n(-c2ccccc2)n1C	-3.67 (inactive)
O=C1C2C=CC(C(O)c3c(F)cccc3Cl)N(Nc3ccccc3F)C2C(=O)N1c1ccccc1 (configuration not stated)	1.04 (inactive)
NCCCCCCNC(=O)[C@H]1C[C@H]2C(=O)N[C@@H](Cc3ccccc3)C(=O)N2[C@H]1c1cccc(OCCO)c1	0.173 (inactive)
CN(C)CCCC[C@@H]1NC(=O)[C@H]2C[C@@H](C(=O)NCCCCCN)[C@@H](c3cccc(OCCO)c3)N2C1=O	-1.01 (inactive)
O=C(NCCN1CCOCC1)[C@@H]1c2ccccc2C(=O)N(Cc2cc(C(F)(F)F)cc(C(F)(F)F)c2)[C@H]1c1ccc(CO)cc1	-0.0199 (inactive)
COc1ccc([Si](C)(C)[C@@H]2[C@@H](CC(=O)N3Cc4ccccc4C[C@H]3CO)O[C@]3(C(=O)N(Cc4cccc(N5CCC5=O)c4)c4ccccc43)[C@H]2C)cc1	-3.42 (inactive)
CN1C(=O)C2C=CC(C(O)c3c(F)cccc3Cl)N(NC(=O)OC(C)(C)C)C2C1=O (configuration not stated)	0.736 (inactive)
O=C1OCCC/C=C\[C@H]2OC34C=CCN(c5ccc6ccccc6c5)C(=O)[C@H]3N(CCCCCO)C(=O)[C@@H]4C12 (some centres not stated)	0.123 (inactive)
COc1ccc([Si](C)(C)[C@H]2[C@H](CC(=O)N3CCC[C@H]3CO)O[C@@]3(C(=O)N(Cc4cccc(N5CCOC5=O)c4)c4ccccc43)[C@@H]2C)cc1	-5.09 (inactive)
COCC(=C=CC[C@H](O)c1cccc(OCCO)c1)CCO	0.15 (inactive)
C=CCC(OC(C)=O)[C@@H]1[C@@H](N(Cc2ccc(-c3cccc(C(F)(F)F)c3)o2)C(=O)c2cccc3ccccc23)c2cc(OCCCO)ccc2N1C(=O)Cc1ccc2ccccc2c1 (some centres not stated)	-0.952 (inactive)
COCCOC(=O)N1C(=O)[C@@]2(c3ccccc31)[C@H](C(=O)N1CCCCCCC1)[C@H]1C(=O)O[C@H](c3ccccc3)[C@H](c3ccccc3)N1[C@@H]2c1ccc(OCCO)cc1	-2.7 (inactive)
